# ClpP mod: qHTS Assay for Activators of ClpP; AID 651965, 2013; ATP-dependent Clp protease proteolytic subunit (Bacillus subtilis (strain 168)), P80244; purified B. subtilis ClpP, FRET peptide cleavage, 20 min; 340,000 tested, 1.9% active; Potency, µM (highest dose often 57.5 µM), for the others: at the highest dose activity change, negative = active; active = well fitted falling curve with a large enough effect; inconclusive = small, poorly fitted or top-dose-only effect; inactive = no such curve, though single readings can be large or run the other way; also: potency is read from the fitted curve at half-maximal effect; the source files actives as falling curves though it sought activators and does not explain the sign; nearly all actives have a fitted effect of over 65% in size
# Target sequence (P80244 whole entry, looked up): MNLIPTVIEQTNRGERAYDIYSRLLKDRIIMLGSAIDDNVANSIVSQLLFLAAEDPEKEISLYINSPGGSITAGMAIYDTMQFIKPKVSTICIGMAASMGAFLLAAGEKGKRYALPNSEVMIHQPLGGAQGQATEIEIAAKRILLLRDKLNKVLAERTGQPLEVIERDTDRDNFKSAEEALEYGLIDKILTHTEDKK
#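 ClpP 10 microg/mL final, pH 8 Tris/KCl buffer with BSA, glycerol, Tween-20; compound pinned in; FRET-FV substrate; RT 20 min; Ex320/Em430; ΔFRET vs ADEP 5.8 microM, DMSO, no enzyme.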
# IL-2 act: qHTS of IL-2 Activators. IL-2 activation reporter assay, cell-based qHTS; stimulated with anti-CD3/CD4/CD28 beads; in transgenic mouse T cells. activation, % (series mostly up to about 46 µM). 360,000 tested, 0.065% active. AID 652025, 2013; in the data active = activation above about 50%; inconclusive = mostly about 30% to 49%; also: 0% is about no effect
#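 Unstimulated transgenic mouse T cells preincubated 60 min with compound, then stimulated with anti-CD3/anti-CD4-coated beads plus anti-CD28 for 18 h at 37 degrees C. IL-2 response read as EGFP and DsRed fluorescence by plate cytometry.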
# Pin1 inhibitor: qHTS Assay to Find Inhibitors of Pin1; Pin1 FP peptide displacement, HiFluor488, 10 min; Potency, µM (top dose mostly 115 µM), for the others: top-dose activity, negative = inhibition, hits mostly inhibitors; 390,000 tested, 0.009% active; AID 504891, 2011; active = well fitted inhibition curve with a large enough effect in the polarisation, with a control signal flat, not every such curve was filed as active; inconclusive = small, poorly fitted or top-dose-only effect, or effect the other way, or a change in a side signal; inactive = no such curve, though single readings can be large or run the other way; the % refers to the polarisation; also: potency is read from the fitted curve at half-maximal effect; % is scaled to controls: 0 for no effect and ±100 for the full control effect
# Target sequence (Q13526 whole entry, looked up): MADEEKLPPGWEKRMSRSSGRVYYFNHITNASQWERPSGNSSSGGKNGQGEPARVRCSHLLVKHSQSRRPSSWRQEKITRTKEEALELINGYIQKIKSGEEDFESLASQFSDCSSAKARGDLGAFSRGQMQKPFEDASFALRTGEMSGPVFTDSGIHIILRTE
# PKM2 act: qHTS Assay for Activators of Human Muscle isoform 2 Pyruvate Kinase; Pyruvate kinase PKM (Homo sapiens), P14618; purified PKM2, Kinase-Glo ATP luminescence, activation; response scale: 0% is enzyme alone, no compound; Potency, µM (top dose mostly 57.5 µM), for inactives: top-dose activation, usual class: activators; 260,000 tested, 0.34% active; also: potency is read from the fitted curve at half-maximal effect; % is scaled to controls: 0 for no effect and ±100 for the full control effect; nearly all actives have a fitted effect of over 55% in size
#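 hPK-M2, >95% pure; 0.1 mM ADP / 0.5 mM PEP final; imidazole pH7.2 buffer w/ 7 mM MgCl2, 50 mM KCl; 1 h RT; Kinase-Glo lum. Intermediate enzyme activity for dual inhibitor/activator qHTS.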
# USP2a inh: qHTS Assay for Inhibitors of Ubiquitin-specific Protease USP2a Using CHOP2 as the Reporter | USP2 core, Ub-CHOP2 coupled fluorogenic reporter, 485/531 | Potency, µM (top dose mostly 38.3 µM), inactives show at the top dose activity change, negative = inhibition, most hits filed as inhibitors | 330,000 tested, 0.01% active | AID 463254, 2010;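 also: potency is read from the fitted curve at half-maximal effect; plate controls were DMSO wells for no effect and full inhibition by NEM control for full effect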
#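 Cell-free coupled assay: 10nM USP2 core preincubated 30min RT with compound in Tris-HCl pH 8.0/CaCl2/CHAPS buffer, then 25nM Ub-CHOP2 and 25nM reporter substrate; fluorescence (Ex 485/Em 531) read after 60min RT, normalized to NEM inhibition, concentration-response curves fitted.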
# a7 integrin act: qHTS for Activators of Integrin-Mediated Alleviation for Muscular Dystrophy; alpha7betagal myoblasts, beta-gal FDG fluorescence, 48 h; Potency, µM (titrated, usually from 38.3 µM), inactives show at the highest dose activation, hits mostly activators; 350,000 tested, 0.064% active; AID 624291, 2012;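 also: potency is read from the fitted curve at half-maximal effect; 100% = response of the positive control SU9516; nearly all actives have a fitted effect of over 60% in size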
#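 Alpha7betagal+/- myoblasts (passage 13) were plated 16-24 hr, then exposed to compounds (1:260 dilution of DMSO stock) for 48 hours at 37C. After MPER lysis, β-galactosidase reporter activity was read as FDG fluorescence (ex 480/em 540) after 30 minutes.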
# * marks the source's active call; other numbers are inactive results; ? = inconclusive; nt = no result shown; [ ] = remark or other dose. Compounds with a hit are over-represented: about 1.9% of the library has one in this group of screens. Unless noted, calls follow the shape of the dose curve; as a rule, active = well fitted curve in the direction sought with a large enough effect; inconclusive = small, poorly fitted or top-dose-only effect, or another doubt; inactive = no such curve, though single readings can be large; an effect the other way counts as inactive or inconclusive.
SMILES,ClpP mod,IL-2 act,Pin1 inhibitor,PKM2 act,USP2a inh,a7 integrin act
CCOc1ccc(-c2cc(C(=O)NC(C)c3ccccc3)c3ccccc3n2)cc1 (stereo unspecified),4.1%,nt,-8.6%,nt,nt,nt
Cc1cc(C)nc(SCc2cc(=O)c(OC(=O)c3ccc(S(=O)(=O)N(C)C)cc3)co2)n1,2.82µM*,-1.5,-1.9%,4.8%,1.4%,-6.3%
O=C(O)CNS(=O)(=O)c1ccc2c(c1)C(=O)c1cc(S(=O)(=O)NCC(=O)O)ccc1-2,-2.6%,0.4,-17.8%,-2.5%[11.5 µM],1.6%,6.9%
CCCCNc1oc(-c2ccc(COc3ccc(OC)cc3)o2)nc1C#N,28.2µM*,nt,-2.5%,nt,nt,nt
Cc1cccc(-n2ncc3c(NCCCN4CCCC4=O)ncnc32)c1,28.2µM*,-2.0,-1.4%,4.2%,-0.5%,-1.6%
COc1ccc(N(Cc2cc3cc(C)ccc3[nH]c2=O)C(C)=O)cc1,-26.8%,1.0,0.1%,-0.1%,-1.6%,-12.1%
CN(C)S(=O)(=O)c1ccc(C(=O)Nc2nc3ccccc3[nH]2)cc1,nt,0.0,-2.1%,7.1%,-0.1%,8.91µM*
CCOC(=O)C1=C(C)NC2=C(C(=O)CC(C)(C)C2)C1c1cccc(C)n1 (stereo unspecified),31.6µM*,-1.5,-0.4%,1.0%,3.7%,-4.8%
CNc1oc(-c2ccc(Cl)cc2)nc1P(=O)(c1ccccc1)c1ccccc1,28.2µM*,0.2,2.5%,-2.4%,0.0%,-2.7%
Cc1ccc2oc(-c3ccc(NC(=O)COc4ccccc4)cc3O)nc2c1,4.1%,nt,nt,nt,nt,nt
Cc1nn(C(C)(C)C)c(OC(=O)C2CCCC2)c1S(=O)(=O)c1ccccc1,11.2µM*,0.6,5.4%,-0.6%,4.4%,-17.5%
COc1cc2cc(CN(CCN3CCOCC3)C(=O)Nc3ccc(F)cc3)c(=O)[nH]c2cc1OC,4.5%,3.6,-5.1%,-7.4%,2.1%,0.0%
COc1ccc(-c2cc(C#N)nc(Oc3ccc(Cl)cc3)n2)cc1,7.94µM*,-2.3,?,-9.6%,-2.6%,-23.8%
CCC(c1nnnn1Cc1ccc(F)cc1)N(CCCO)Cc1cc2cc3c(cc2[nH]c1=O)OCO3 (stereo unspecified),31.6µM*,-0.5,1.7%,2.6%,2.4%,-6.6%
Cn1c(C(=O)NCC2CCCO2)cc2c(=O)n(C)c3ccccc3c21 (stereo unspecified),3.9%,-3.3,-6.2%,1.0%,1.9%,6.0%
Cc1ccc(-n2nc(CO)c(C(=O)NC(C)c3ccccc3)n2)cc1C (stereo unspecified),35.5µM*,nt,-0.3%,nt,nt,nt
Cc1cc2cc(CN(CCCN3CCOCC3)C(=O)NC3CCCCC3)c(=O)[nH]c2cc1C,?,-2.6,0.5%,-1.3%,-1.5%,-19.8%
COc1cc(OC)c2c(-c3ccccc3)cc(=O)oc2c1C(CCN1CCOCC1)c1ccc2c(c1)OCO2 (stereo unspecified),?,-0.6,2.6%,nt,-10.9%,-18.7%
COc1ccc(-c2[nH]c(-c3ccc(O)cc3)nc2-c2ccccc2)cc1,7.94µM*,nt,?,nt,nt,nt
COc1cccc(-c2nnc3n2N=C(c2ccc(OC)cc2OC)CS3)c1,nt,nt,40.8%,nt,nt,nt
O=C(CNC(=O)C1CCCCC1)OCC(=O)c1ccc2c(c1)CCC2,0.0%,nt,-7.0%,nt,nt,nt
CCc1ccc(NC(=O)C2CCN(S(C)(=O)=O)CC2)cc1,0.3%,56.3*,-1.9%,5.5%,0.3%,-2.5%
COC(=O)c1cc2oc(C)cc2n1Cc1ccccc1Cl,-14.4%,nt,-0.2%,nt,nt,nt
CCOC(=O)c1cc(-c2ccc([N+](=O)[O-])cc2)nc2c1c(=O)[nH]c(=O)n2Cc1ccccc1,nt,0.6,-6.1%,nt,1.3%,-23.7%
CCCN1CNc2c(c(=O)[nH]c(=S)n2CCc2ccc(C)cc2)C1,-1.4%,nt,0.2%,nt,nt,nt
COc1ccc(-n2nc(C(=O)NCC(=O)NCC3CCCO3)c3ccccc3c2=O)c(OC)c1 (stereo unspecified),0.5%,0.7,-2.0%,0.2%,2.3%,3.5%
COc1ccc(N2CCN(C(=O)COC(=O)c3oc4ccc(OC)cc4c3C)CC2)cc1,25.1µM*,-0.7,2.8%,nt,0.3%,-9.6%

# Assay outcomes from PubChem.
